Results on 3 molecules are retold here after PubChem BioAssay.

Values joined by “and” are separate entries in the source; they are usually repeats but may differ in a detail not shown here. Equal values may be shown once. Active and inactive are the calls of the source. Unless noted, how the calls were made is not given here.

Assay [1] is described as follows: compounds binding Alexa647 anti-His antibody – biochemical, small-molecule microarray, 635 nm fluorescence, artefact control for SMM control protein annotation, primary screen (AID 1128).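 Further: score merges feature fluorescence with signal-to-noise for each printed compound spot.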 Conditions: higher = more signal.
Assay [2] deals with Human papillomavirus type 1a E7 protein (residues 1-88). As to the kind of experiment: HPV1a E7 small-molecule binders, primary screen, biochemical, small-molecule microarray, residues 1-88, 635 nm (AID 1129). As to conditions: small-molecule microarray binding, fluorescence 635 nm; higher = more signal.
Assay [3] deals with Focal adhesion kinase 1 (Homo sapiens) (UniProt Q05397). As to the kind of experiment: PTK2 protein binding on printed compound slides – biochemical, small-molecule microarray, 635/667 nm fluorescence, BSA, DTT, primary screen (AID 1130).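 Further: composite of spot emission at 667 nm and signal to noise over triplicate slides.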 Conditions: 635 nm fluorescence, higher = more signal.
Focal adhesion kinase 1 (Homo sapiens), sequence (Q05397 whole entry, looked up): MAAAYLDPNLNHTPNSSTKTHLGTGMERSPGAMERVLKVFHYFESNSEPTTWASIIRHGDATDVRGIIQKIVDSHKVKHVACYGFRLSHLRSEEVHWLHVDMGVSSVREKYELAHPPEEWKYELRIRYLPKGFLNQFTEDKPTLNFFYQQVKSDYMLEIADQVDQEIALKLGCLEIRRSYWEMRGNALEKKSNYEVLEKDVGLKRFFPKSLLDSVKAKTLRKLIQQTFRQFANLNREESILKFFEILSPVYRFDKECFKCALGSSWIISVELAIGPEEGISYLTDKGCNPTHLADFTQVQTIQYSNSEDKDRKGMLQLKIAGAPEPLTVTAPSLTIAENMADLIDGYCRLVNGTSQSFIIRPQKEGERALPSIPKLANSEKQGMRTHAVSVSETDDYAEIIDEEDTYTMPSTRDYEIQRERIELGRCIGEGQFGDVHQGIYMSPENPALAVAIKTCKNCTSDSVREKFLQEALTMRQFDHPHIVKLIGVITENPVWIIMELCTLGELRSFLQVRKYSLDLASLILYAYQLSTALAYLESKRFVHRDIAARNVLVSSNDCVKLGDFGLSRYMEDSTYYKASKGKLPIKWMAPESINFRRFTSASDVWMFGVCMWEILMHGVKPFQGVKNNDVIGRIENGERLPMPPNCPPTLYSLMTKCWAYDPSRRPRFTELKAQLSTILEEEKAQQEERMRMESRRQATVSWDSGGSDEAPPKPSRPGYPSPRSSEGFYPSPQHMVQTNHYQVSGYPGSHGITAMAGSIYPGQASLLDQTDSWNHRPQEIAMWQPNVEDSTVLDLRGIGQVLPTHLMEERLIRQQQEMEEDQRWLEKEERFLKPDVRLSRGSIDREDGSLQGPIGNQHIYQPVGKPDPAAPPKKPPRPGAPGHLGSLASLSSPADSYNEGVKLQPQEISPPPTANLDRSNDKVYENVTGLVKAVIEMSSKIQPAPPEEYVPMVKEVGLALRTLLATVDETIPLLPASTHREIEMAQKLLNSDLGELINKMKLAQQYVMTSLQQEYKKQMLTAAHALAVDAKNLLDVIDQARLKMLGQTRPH
Assay [4] has as its system Fibrinogen (Alexa647-labelled). The assay is described as follows: Alexa647-fibrinogen binding to printed small molecules – biochemical, small-molecule microarray, 635/667 nm fluorescence, artefact control for SMM control-protein annotation, profiling panel (AID 1131).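 Further: z-score merges 667 nm fluorescence with per-spot signal-to-noise over triplicate slides.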 As to conditions: fibrinogen-A647 binding fluorescence, higher = more signal.
The target of assay [5] is Follistatin (Homo sapiens) (UniProt P19883). As to the kind of experiment: FST protein binding to printed compounds – biochemical, small-molecule microarray, 635/667 nm fluorescence, primary screen (AID 1132). Conditions: 635 nm fluorescence, higher = more signal.
Follistatin (Homo sapiens), sequence (P19883 whole entry, looked up): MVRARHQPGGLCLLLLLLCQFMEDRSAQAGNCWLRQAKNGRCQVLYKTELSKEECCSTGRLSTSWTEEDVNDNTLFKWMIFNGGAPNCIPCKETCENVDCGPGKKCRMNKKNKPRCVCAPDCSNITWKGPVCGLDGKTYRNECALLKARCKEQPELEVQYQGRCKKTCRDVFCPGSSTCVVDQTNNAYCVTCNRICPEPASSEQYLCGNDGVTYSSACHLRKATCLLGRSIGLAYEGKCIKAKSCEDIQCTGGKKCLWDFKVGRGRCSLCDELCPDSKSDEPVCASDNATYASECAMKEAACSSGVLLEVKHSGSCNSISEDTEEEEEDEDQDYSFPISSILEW
Assay [6] addresses Fibroblast growth factor 2 (Homo sapiens) (UniProt P09038). As to the kind of experiment: basic fibroblast growth factor binding to printed compounds – biochemical, small-molecule microarray, 635/667 nm fluorescence, primary screen (AID 1133). Conditions: FGF2, fluorescence 635/667, higher = more signal.
Assay [7] is described as follows: JC-1 mitochondrial potential readout, lung cancer cells – cell-based, A549, JC-1 fluorescence, basal, 24 h, 100 nL, profiling panel (AID 1138).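 Further: A549 lung adenocarcinoma cells under basal conditions with no added stimulus; test concentration not given here.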 As to conditions: higher = more signal.
For assay [8], the system named is Lefty1. The assay is described as follows: Lefty1 protein binding to printed compounds – biochemical, small-molecule microarray, 635/667 nm fluorescence, primary screen (AID 1139). Conditions: fluorescence 635/667, higher = more signal.
Assay [9] has as its system wheat germ agglutinin (Triticum aestivum), Alexa647-labelled. As to the kind of experiment: Alexa647-WGA lectin binding to printed small molecules – biochemical, small-molecule microarray, 635/667 nm fluorescence, artefact control for SMM control-protein annotation, profiling panel (AID 1140).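 Further: score merges 667 nm feature emission with signal to noise over triplicate slides.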 As to conditions: WGA-A647 binding, 635 nm fluorescence, higher = more signal.

Assay [10] deals with Luciferin 4-monooxygenase (Photinus pyralis) (UniProt P08659). The assay is described as follows: inhibition of purified Photinus pyralis luciferase – biochemical, luminescence, purified enzyme, 2006 set, primary screen (AID 1141).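 Further: cell-free assay with purified firefly luciferase at 100 ng per well in PBS; test concentration not given here.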 As to conditions: purified firefly luciferase, SteadyGlo luminescence, 30 min; higher = more signal, called active from +8 up or from −8 down.
Luciferin 4-monooxygenase (Photinus pyralis), sequence (P08659 whole entry, looked up): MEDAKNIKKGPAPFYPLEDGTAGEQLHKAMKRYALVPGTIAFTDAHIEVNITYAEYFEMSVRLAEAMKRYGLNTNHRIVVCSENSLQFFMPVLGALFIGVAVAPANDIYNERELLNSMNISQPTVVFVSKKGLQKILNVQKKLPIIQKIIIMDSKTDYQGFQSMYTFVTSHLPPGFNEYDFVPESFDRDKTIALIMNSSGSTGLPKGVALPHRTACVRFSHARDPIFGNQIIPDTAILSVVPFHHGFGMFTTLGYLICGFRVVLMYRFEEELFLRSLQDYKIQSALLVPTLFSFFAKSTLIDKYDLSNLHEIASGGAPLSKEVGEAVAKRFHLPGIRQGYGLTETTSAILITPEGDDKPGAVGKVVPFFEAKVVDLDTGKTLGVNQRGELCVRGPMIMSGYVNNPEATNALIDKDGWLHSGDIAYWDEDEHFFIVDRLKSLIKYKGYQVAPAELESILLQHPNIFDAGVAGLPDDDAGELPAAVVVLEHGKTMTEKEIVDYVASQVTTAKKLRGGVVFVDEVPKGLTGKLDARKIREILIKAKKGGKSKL
Assay [11] concerns Wnt5a (protein binding on small-molecule microarray). As to the kind of experiment: small molecules binding Wnt5a protein – biophysical, small-molecule microarray, 635/667 nm fluorescence, primary screen (AID 1142).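 Further: fluorescence read at 667 nm with signal to noise per printed feature.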 As to conditions: 635 nm fluorescence, higher = more signal.
The nature of assay [12]: ATP-based viability of Huh7 replicon cells – cell-based, CellTiter-Glo luminescence, basal, 48 h, cytotoxicity control for HCV replication inhibitor project, primary screen (AID 1143).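 Further: Huh7 hepatoma cells carrying a hepatitis C replication reporter with no stimulus; test concentration not given here.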 As to conditions: higher = more signal, called active from +8 up or from −8 down. A general note: Replicon systems follow genome replication, usually without infectious particles.
A short description of assay [13]: Pseudomonas biofilm growth suppression – PAO1 strain, BacTiter-Glo luminescence, LB-PBS, primary screen (AID 1144). As to conditions: P. aeruginosa PAO1 biofilm, 12 h, higher = more signal.
Assay [14] can be described thus: basal CRE-LacZ reporter activity in PC12 – cell-based, unstimulated, primary screen (AID 1145). Conditions: no forskolin, luminescence, 4.5 h, higher = more signal, called active from +8 up or from −8 down.
Assay [15] can be described thus: forskolin-driven CRE-LacZ activity in PC12 – cell-based, CRE-LacZ reporter, forskolin-stimulated, primary screen (AID 1146).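 Further: PC12 cells with 6xCRE LacZ reporter stimulated by forskolin 10 µM; beta-galactosidase reporter signal reflecting CREB driven transcription.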 As to conditions: luminescence, 4.5 h, higher = more signal, called active from +8 up or from −8 down.
The target in assay [16] is Streptavidin (Streptomyces avidinii) (UniProt P22629). The assay is described as follows: compounds binding control protein streptavidin – biophysical, small-molecule microarray, 635/667 nm fluorescence, artefact control for SMM compound annotation, primary screen (AID 1147).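 Further: signal reflects streptavidin binding to arrayed compounds as a control protein.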 As to conditions: higher = more signal.
Streptavidin (Streptomyces avidinii), sequence (P22629 whole entry, looked up): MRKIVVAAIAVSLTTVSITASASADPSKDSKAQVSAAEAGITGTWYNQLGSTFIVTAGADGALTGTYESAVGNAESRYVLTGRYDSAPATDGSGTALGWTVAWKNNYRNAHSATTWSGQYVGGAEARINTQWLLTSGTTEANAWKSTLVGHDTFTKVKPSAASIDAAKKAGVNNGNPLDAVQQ
The nature of assay [17]: probe aInhba binding on compound microarray – biochemical, small-molecule microarray, 635/667 nm fluorescence, primary screen (AID 1148).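 Further: score merges 667nm spot fluorescence with signal-to-noise for antibody binding to printed compounds.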 Conditions: higher = more signal.
Assay [18] deals with Torsin-1A (Homo sapiens) (UniProt O14656). The assay is described as follows: TOR1A wild-type binding on microarray – cell lysate, small-molecule microarray, lysate, 635/667 nm, primary screen (AID 1149). Conditions: COS7 hTOR1A-WT lysate, 635 nm fluorescence, higher = more signal.
Torsin-1A (Homo sapiens), sequence (O14656 whole entry, looked up): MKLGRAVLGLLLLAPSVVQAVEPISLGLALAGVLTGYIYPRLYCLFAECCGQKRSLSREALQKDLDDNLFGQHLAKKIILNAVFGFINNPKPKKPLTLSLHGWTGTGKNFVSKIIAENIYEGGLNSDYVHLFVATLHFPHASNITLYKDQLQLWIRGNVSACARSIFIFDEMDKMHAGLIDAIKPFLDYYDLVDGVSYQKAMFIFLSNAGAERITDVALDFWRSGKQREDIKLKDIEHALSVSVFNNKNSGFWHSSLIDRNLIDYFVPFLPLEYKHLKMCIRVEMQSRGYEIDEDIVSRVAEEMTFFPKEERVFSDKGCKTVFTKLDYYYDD
Assay [19] shares this target. As to the kind of experiment: torsin A mutant lysate binding on microarrays – cell lysate, small-molecule microarray, COS7 lysate, 635/667 nm fluorescence, primary screen (AID 1150).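 Further: score pools 667 nm emission and signal to noise measuring lysate protein binding.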 Conditions: COS7 hTOR1A mutant lysate, 635 nm fluorescence, higher = more signal.
Assay [20] concerns Sonic hedgehog protein (Shh). The assay is described as follows: Sonic hedgehog microarray binding compounds – biochemical, small-molecule microarray, 635/667 nm fluorescence, primary screen (AID 1151).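 Further: Shh protein binding to compounds spotted on small-molecule microarray slides; score combines spot fluorescence intensity with signal-to-noise across triplicate slides.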 Conditions: 635 nm fluorescence, higher = more signal.

Fibroblast growth factor 2 (Homo sapiens), sequence (P09038 whole entry, looked up): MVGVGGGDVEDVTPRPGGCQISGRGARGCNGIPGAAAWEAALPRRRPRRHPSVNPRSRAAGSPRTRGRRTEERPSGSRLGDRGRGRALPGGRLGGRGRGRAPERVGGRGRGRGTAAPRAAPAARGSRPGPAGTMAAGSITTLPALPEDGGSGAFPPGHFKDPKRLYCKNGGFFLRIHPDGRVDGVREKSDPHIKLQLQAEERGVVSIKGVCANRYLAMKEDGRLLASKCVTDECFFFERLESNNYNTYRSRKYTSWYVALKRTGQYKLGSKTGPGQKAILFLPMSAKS

In the case of `C=CCN(C(=O)C(c1cccs1)N(CCOCCO)C(=O)/C=C\C(=O)O)C(C)(C)C` (stereo not given), the composite z-score in assay [1] is -1.68 and -1.56; in assay [2] it was -1.4 and -0.488; in assay [3], -1.37 and -0.35; in [4], -0.7 and -1.15; in [5], -2.15 and -0.795; in assay [6], -1.7 and -1.19. The composite z-score is -1.66 and -1.83 in assay [8]; -1.04 and -0.022 in [9]; -0.775 and -0.776 in assay [11]; -1.89 and -1.22 in [16]; -0.251 and -0.176 in assay [17]; -1.26 and -0.984 in [18]. For the same molecule, the composite z-score is -1.79 and -2.02 in [19]; -1.27 and -0.703 in assay [20]. Further, the z-score is 1.01 and 1.41 in assay [7]; -1.5 (inactive) and -1.32 (inactive) in [10]; -0.199 (inactive) and -0.0585 (inactive) in [12]; -1.2 (inactive) and -0.384 (inactive) in [13]; 1.42 (inactive) and 0.191 (inactive) in assay [14]; 0.005 (inactive) and -0.599 (inactive) in assay [15].

As for `COC(=O)[C@H](C)NC(=O)CCC1CC(OC(=O)NCCc2ccc(F)cc2)CC2(CCCC(COC(=O)NCCCN3CCCC3=O)O2)O1` (stereo not given in full), the composite z-score in assay [1] was 0.944; in assay [2], 1.17; in [3], 0.534; in [4] it was 0.872; in assay [5] it was 1.03; in [6], 1.3. Moreover, the composite z-score in assay [8] is 1.55; in assay [9], 0.526; in [11], 0.29; in assay [16] it was 0.953; in assay [17] it was 0.117; in assay [18] it was 0.273. Moreover, the composite z-score was found to be 0.268 in assay [19] and 1.07 in [20]. Besides, the z-score is -0.498 in [7]; 0.824 (inactive) in [10]; -0.959 (inactive) in [12]; 0.0154 (inactive) in assay [13]; -0.704 (inactive) in assay [14]; 0.597 (inactive) in assay [15].

With `C=CC[C@@H](O)c1ccc(OCCO)cc1`, the composite z-score was 0.7 and -0.687 in assay [1]; 0.301 and -0.59 in assay [2]; -0.595 and -0.79 in assay [3]; -1.34 and -0.494 in assay [4]; 0.716 and -0.517 in [5]; -0.418 and -1.58 in [6]. The composite z-score in assay [8] was -0.146 and -0.805; in [9], -0.455 and 0.763; in assay [11], -0.0578 and -0.579; in assay [16], -1.47 and -0.878; in assay [17], -0.259 and -0.153; in assay [18] it was 0.588 and -3.38. Besides, the composite z-score was 0.479 and -2.42 in assay [19]; 0.0925 and -0.262 in assay [20]. Also, the z-score was 0.856 and 0.491 in assay [7]; -6.43 (inactive) and -6.38 (inactive) in assay [10]; -0.924 (inactive) and -0.105 (inactive) in assay [12]; 0.517 (inactive) and -0.242 (inactive) in [13]; -0.431 (inactive) and 0.772 (inactive) in assay [14]; -0.613 (inactive) and -0.949 (inactive) in assay [15].
